Compound activity from PubChem.
Pf growth 96h – P. falciparum growth inhibition at 96 hours | P. falciparum luciferase reporter growth, 96 h | Potency, µM (top dose mostly 28.7 µM), without a hit: at the highest dose activity change, negative = inhibition, usual class: inhibitors | actives 6.9% (n = 320,000); further: potency means the concentration at half of the fitted maximal effect; on the % scale 0 is the no-effect control and ±100 the full control effect
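Erythrocytes infected with luciferase-expressing P. falciparum were dispensed at 2% hematocrit and 0.05% parasitemia (final), then incubated with compounds 96 hours at 37 C in 5% CO2. Luminescence after detection reagent addition reported growth.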
Shiga inhibitor – blocks Shiga toxin action in Vero cells. Vero cells, Shiga toxin protein synthesis inhibition reporter. inhibition, % at 38.7 µM. actives 9.2% (n = 290,000). AID 2315; in the data active means inhibition mostly above about 28%, no sharp cut-off; inactive means mostly below about 43%; further: 0% is about no effect
Pf growth 48h – P. falciparum growth inhibition at 48 hours (one generation) | P. falciparum luciferase growth in erythrocytes, 48 h | Potency, µM (series often up to 28.7 µM), for the others: at the highest dose activity change, negative = inhibition, usual class: inhibitors | actives 5.9% (n = 310,000) | AID 504832; further: potency means the concentration at half of the fitted maximal effect; on the % scale 0 is the no-effect control and ±100 the full control effect
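In quantitative HTS format, infected erythrocytes bearing luciferase-reporter parasites were treated for a single generation at 37 C. Luminescence after adding detection reagent served as the growth measure.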
HCMV antiviral – inhibitors of human cytomegalovirus; activity change, negative = inhibition, % at 57.5 µM; AID 1259415; actives 4.5% (n = 410,000); HFF cells, HCMV-luciferase reporter, 72 h; hits give low values; in the data active means activity change below about -60%; inconclusive means no clear call, values can overlap the other calls; inactive means above about -39%; further: on the % scale 0 is the no-effect control and ±100 the full control effect
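Steps: HFFs plated, 16 h 37C; compounds added; HCMV-luciferase added to MOI 1 PFU/cell; 72 h 37C; OneGlo reagent, 5 min room temperature; luminescence read, normalized to controls.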
Cycloheximide cs – affects cycloheximide protein synthesis inhibition readout, counter-screen; actives 12% (n = 300,000); max response, %; cell reporter, cycloheximide protein synthesis inhibition counterscreen; in the data active means max response mostly above about 13%, no sharp cut-off; inactive means mostly below about 14%; further: read at 38.3 µM for the half of the compounds with a filed dose; 0% is about no effect
Numbers without * were called inactive; ? = inconclusive; . = not tested or not shown; + = active, no number; [ ] = another dose, or the depositor's remark. Most compounds without a hit are left out; they make up all but 20% or so of the library. Unless noted, the call rests on the fitted dose curve; in most records, active means well fitted inhibition curve with a large enough effect; inconclusive means small, poorly fitted or top-dose-only effect, or another doubt; inactive means no such curve, though single readings can be large or run the other way.

SMILES | Pf growth 96h | Shiga inhibitor | Pf growth 48h | HCMV antiviral | Cycloheximide cs
COc1ccccc1NC(=O)Nc1ccc(NC(=O)c2ccccc2O)cc1 | 5% | 14 | -4% | -28 | 8
CCOC(=O)CNC(=O)C(Cc1ccccc1)NC(=O)OCc1ccccc1 (centres undefined) | 11% | -6 | 19% | -3 | -2
COc1ccc(Nc2nc3ccccc3s2)cc1 | 10% | 71 | 133% | -11 | 50*
Cn1c(Cn2c(=O)sc3ccccc32)nnc1SCc1ccccc1F | 12µM* | -10 | . | 1 | -5
Cc1cc(C(=O)N/N=C/c2cccs2)n[nH]1 | 423% | 54* | 128% | 92 | 29*
Cc1cc(NC(=O)CSc2nc3c(C)c(C)ccc3cc2C)no1 | -12% | 24 | ? | -3 | -3
CCOc1ccc(NC(=O)CSc2nc(=O)n(CCN3CCOCC3)c3c2CCCC3)cc1 | 22% | . | ? | -11 | .
O=C(NNC(=O)c1ccccc1Cl)c1ccco1 | 47% | 42 | 37% | 55 | 17*
Cn1c(SCc2cccc(C#N)c2)nc2ccccc2c1=O | 69% | -2 | 10µM* | -64* | -1
O=C(CCN1C(=O)C2CCCCC2C1=O)Nc1ccc(F)c(F)c1F (centres undefined) | 92% | 7 | 50% | 49 | -3
Cc1ccc(S(=O)(=O)Nc2ccc3c(c2)OCCO3)cc1C | 142% | 92* | 49% | ? | 63*
O=C(N/N=C/c1ccc(-c2ccccc2)o1)c1ccccc1O | ? | 40* | ? | -16 | 16
Cc1ccc(-n2ncc(C(=O)NCCN3CCc4ccccc4C3)c2C2CCN(C(=O)OC(C)(C)C)CC2)cc1C | . | . | . | 0 | .
CCOc1ccc(CCNC(=O)c2ccc(CNS(=O)(=O)c3ccccc3)cc2)cc1OCC | 8.3µM* | 15 | ? | -72* | -1
Nc1n[nH]c(-c2ccccc2[N+](=O)[O-])n1 | -29% | -2 | 12% | -96* | 1
O=C(NNS(=O)(=O)c1ccccc1Cl)C1COc2ccccc2O1 (centres undefined) | . | . | . | -26 | .
CCCCC1=CC2=CC(=O)C(C)(OC(=O)CC)C(=O)C2=CN1C1CCCCC1 (centres undefined) | 9.3µM* | -7 | ? | -3 | -3
O=C1C=C(Nc2ccccc2)C(=O)c2ccccc21 | 2.3µM* | 81* | ? | -30 | 48*
O=C(NC1CCCCC1)c1cc(-c2cccs2)on1 | ? | 117* | 192% | 0 | 50*
Cc1ccc(C(=O)Nc2ccc3cn[nH]c3c2)cc1S(=O)(=O)N1CCOCC1 | ? | 49* | ? | 15 | 21*
Cc1ccc(-c2cn3c(n2)SCC3)cc1 | 14% | 141* | 230% | 70 | 43*
COCCNC(=O)CN(C(=O)CCC(=O)Nc1nccs1)c1ccccc1OC | -3% | -16 | 9% | 21 | 1
CC(C)N(Cc1ccccc1)C(=O)CCc1ccccc1 | 18% | 4 | -12% | -13 | -1
Cc1cccn2cc(COc3cccc([N+](=O)[O-])c3)nc12 | 24% | 61* | 38% | -33 | 22*
O=c1[nH]c(=S)[nH]cc1Oc1ccc(Cl)cc1 | . | . | . | -11 | .
SMILES | Pf growth 96h | Shiga inhibitor | Pf growth 48h | HCMV antiviral | Cycloheximide cs
c1cnc2c(SCc3ccc(-c4nnco4)cc3)cccc2c1 | 32% | 68* | 68% | 64 | 39*
NNC(=O)c1ccc(CSc2cccc3cccnc23)cc1 | 3% | 20 | -1% | -1 | 23*
CCCCCC/C=N/Nc1nnc(Cc2ccccc2)c(=O)[nH]1 | 19% | 18 | . | -7 | -4
O=C1CS/C(=N\N=C\c2ccco2)N1c1ccccc1 | 5% | 45 | 28% | 48 | 15*
O=C1Cn2c(nc3ccccc32)-c2ccccc2N1 | 0% | 10 | 100% | -1 | 1
CCc1ccccc1NC(=O)Cn1c(=O)n(-c2ccc(C)cc2)c(=O)c2c1c1cc(C)ccc1n2C | . | . | . | 16 | .
COc1ccc(NC(=O)Nc2ccncc2)c(OC)c1 | 60% | -15 | ? | -16 | -3
CCCCC(=O)N/N=C/c1ccc(-c2ccc([N+](=O)[O-])cc2)o1 | 9.3µM* | 25* | -24% | ? | 14
COc1cc(NC(=O)CSc2nnc3c(C)cc4c(C)ccc(C)c4n23)c(C(=O)O)cc1OC | 17% | -7 | -9% | -32 | -3
CC1(C(=O)NS(=O)(=O)c2cccc(OC(F)F)c2)CCN1C(=O)CC(c1ccccc1)c1ccccc1 (centres undefined) | . | . | . | -29 | .
O=C(CNS(=O)(=O)c1ccc(Br)cc1)NC1CCCC1 | 3% | -3 | -28% | 1 | -1
Cc1nnc(NC(=O)c2ccc3c(c2)OCO3)s1 | -1% | 56* | 197% | 59 | 39*
S=C(Nc1cc(Cl)cc(Cl)c1)NC1CCN(Cc2ccccc2)CC1 | ? | -6 | 5.9µM* | -100* | -2
COc1ccccc1CCc1nnc(CCC(=O)NCCOc2cccnc2)o1 | 12% | 10 | -6% | -5 | 4
Cc1cc(C)n2nc(-c3ccsc3-n3c(C)ccc3C)cc2n1 | ? | -10 | 13µM* | 14 | -2
O=C(Cc1ccc([N+](=O)[O-])cc1)Nc1ccc(O)cc1C(=O)O | 5.2µM* | -15 | 2% | 8 | -3
CCC(=O)N1CCc2cc(CNS(=O)(=O)c3ccc(Cl)s3)ccc21 | . | . | . | -32 | .
Cn1c(SCC(=O)Nc2nc3ccccc3s2)ncc(C(=O)Nc2ccc(Cl)cc2)c1=O | . | . | . | -23 | .
O=C1CCC2S/C(=C/Nc3ccc(C(F)(F)F)cc3)C(=O)N12 (centres undefined) | ? | -13 | 0% | -78* | -12
CCCCN(CC)CCNC(=S)Nc1ccc2nc(N3CCN(C)CC3)cc(C)c2c1 | ? | -6 | 1.7µM* | -3 | -7
CN1CCN(c2ccc(S(=O)(=O)N3CCCCC3)cc2NC(=O)CCc2ccccc2)CC1 | ? | . | 9.3µM* | -24 | .
CC1(C)C(=O)N(CCN2CCC(C(=O)c3ccc(F)cc3)CC2)c2ccccc21 | ? | . | 15µM* | ? | .
CCC(C(=O)NC1CCCC1)N(C(=O)Cn1nnc(-c2ccc(C)o2)n1)c1ccccc1OC (centres undefined) | 13% | -2 | ? | -19 | -5
CN(c1ccc(C(=O)NCCCn2ccnc2)cc1)S(C)(=O)=O | -11% | -3 | 15% | 38 | -1
COC(=O)c1cc2oc3ccccc3c2n1Cc1nc(-c2ccccc2Cl)oc1C | . | . | . | 12 | .
SMILES | Pf growth 96h | Shiga inhibitor | Pf growth 48h | HCMV antiviral | Cycloheximide cs
Cc1ccc(NC(=O)CCSc2nnc(C)o2)cc1 | -4% | 3 | 0% | -22 | 6
COc1ccc2oc(-c3ccncc3)cc(=O)c2c1 | . | . | . | -13 | .
O=C(NNC(=O)c1ccccc1Cl)c1ccccc1Cl | 23% | 17 | 51% | 73 | 18*
C/C(=N/NC(=O)c1ccccc1)C(=O)O | ? | 74* | 14% | -2 | 42*
Cc1cc2c(cc1C)NC(c1nc3ccccc3[nH]1)C1=C(CC(C)(C)CC1=O)N2 (centres undefined) | -2% | -4 | 5% | -105* | 3
CCC1=NN(C(=O)c2ccccc2Br)C(O)(c2ccc(Br)cc2)C1 (centres undefined) | 42% | 2 | ? | 8 | -3
FC(F)(F)c1ccc(/C=N/N2CCN(Cc3ccccc3)CC2)cc1 | 9% | 1 | 39% | -28 | 8
[O-]/[N+](=C/c1ccc(F)cc1)c1ccc(Cl)cc1 | -12% | 53 | 121% | . | 54*
O=C(Nc1ccc(CN2CCOCC2)cc1)c1cccc(F)c1 | 8% | 81* | 149% | 167 | 52*
